# Bioassay records: PubChem, several laboratories
# LANA-H2A inh = blocks KSHV LANA binding to histone H2A/H2B | 0.6% of 320,000 active | cell-free LANA-H2A/H2B peptide, fluorescence polarization | AID 2629 | Q9QR71 | inhibition, % (concentration not given with the values); in the data active = inhibition mostly above about 10%, no sharp cut-off; inactive = mostly below about 6.7%
# RTF Ca sens inh = cardiac RTF calcium desensitization. P19429+P45379. IANBD-labeled cardiac RTF, Ca2+ fluorescence. inhibition, % at 7.15 µM. 0.12% of 340,000 active. AID 493244;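 active = inhibition above the mean inhibition of all tested compounds plus 3 SD, cut at about 17% in these data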;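 also: assay run at fixed EC70 calcium of 1.6 mM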
# RTF Ca sens act = cardiac RTF calcium sensitization; P19429+P45379; IANBD-labeled TnC RTF fluorescence at EC20 calcium; 0% EC20 calcium, 100% full calcium; activation, % at 7.2 µM; 0.24% of 340,000 active;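 active = activation above the mean over all tested compounds plus 3 SD, cut at about 30% in these data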;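 also: rise in fluorescence read as greater calcium sensitivity of cardiac thin filaments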
# Keap1 Nrf2 FP = Keap1-Nrf2 (human) interaction inhibition. AID 504523. 0.15% of 340,000 active. Keap1 Kelch-Nrf2 peptide fluorescence polarization, 1536-well. Q14145. inhibition, % at 9.4 µM; in the data active = inhibition above about 12%;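 also: human Keap1 Kelch domain with fluorescein labeled Nrf2 9mer peptide probe; 0% = neutral control wells and 100% = peptide positive control; higher means more block of Keap1 binding to Nrf2 peptide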
# Target sequence (Q14145 whole entry, looked up, the tested form may be a part): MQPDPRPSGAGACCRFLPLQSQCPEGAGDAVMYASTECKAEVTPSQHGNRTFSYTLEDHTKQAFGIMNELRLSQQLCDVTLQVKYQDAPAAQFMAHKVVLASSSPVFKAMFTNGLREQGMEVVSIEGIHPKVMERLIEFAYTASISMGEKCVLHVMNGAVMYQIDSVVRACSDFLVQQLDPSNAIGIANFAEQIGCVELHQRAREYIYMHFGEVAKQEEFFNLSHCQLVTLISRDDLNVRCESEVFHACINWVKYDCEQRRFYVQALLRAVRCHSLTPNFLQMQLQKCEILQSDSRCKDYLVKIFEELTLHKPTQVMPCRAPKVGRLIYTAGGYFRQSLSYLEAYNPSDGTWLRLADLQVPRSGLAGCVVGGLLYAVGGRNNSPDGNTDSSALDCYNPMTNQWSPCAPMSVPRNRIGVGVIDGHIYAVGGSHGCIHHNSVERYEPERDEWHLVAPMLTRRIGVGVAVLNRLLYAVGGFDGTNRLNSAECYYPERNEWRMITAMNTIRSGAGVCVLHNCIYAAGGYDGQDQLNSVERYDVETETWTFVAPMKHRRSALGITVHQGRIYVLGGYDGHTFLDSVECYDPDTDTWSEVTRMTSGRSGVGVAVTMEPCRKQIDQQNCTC
# C-LANA FP = KSHV C-LANA DNA binding inhibition | inhibition, % at 9 µM | MBP-C-LANA/FAM-LBS DNA binding, fluorescence polarization | 0.078% of 340,000 active;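 active = highest replicate inhibition at or above 60% at 9 µM, even if other replicates fall short; inactive = all replicates below 60% inhibition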;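 also: 0% = neutral control wells and 100% = 4 µM acridine orange control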
# An asterisk follows results filed as active; · = not tested or not shown; + = active, no number; ! = not confirmed by another sample. Hits are enriched below; roughly 0.98% of the tested compounds scored in any of these assays.
SMILES,LANA-H2A inh,RTF Ca sens inh,RTF Ca sens act,Keap1 Nrf2 FP,C-LANA FP
Cc1cc(/C=C(\C#N)c2nc3ccccc3[nH]2)c(C)n1C,-3,-11,-1,-3,3
Cc1cc(C(=O)N2CCC(C(N)=O)CC2)c(C)o1,-24,1,-7,-1,0
CC(C)CC(=O)c1c[nH]c(C(=O)N2CCN(Cc3ccccc3)CC2)c1,+,-1,0,4,-2
Cc1ccc(C(=O)CCC(=O)O)cc1,0,·,·,·,·
Cc1c(O)c2c3c(cccc3c1O)C(=O)N(c1ccccc1)C2=O,0,-31,52*,4,28
COc1ccc(Cl)cc1C(=O)OCC(=O)NC(=O)c1cccn1C,0,7,-3,-3,0
O=C(O)c1ccccc1C(=O)NCc1ccccc1,0,-2,4,-5,-1
CCCN1C(=O)/C(=N\OCC(=O)Nc2ccc(C(C)C)cc2)c2ccccc21,-4,3,-5,2,2
Cc1ccc(C2/C(=C(\O)c3c(C)nc4c(C)cccn34)C(=O)C(=O)N2CCN(C)C)o1 (stereo not given),·,-7,7,-6,-1
CN(CC(=O)Nc1cccc(F)c1)C(=O)c1cn(-c2ccccc2)nc1-c1ccc(Cl)cc1,156*,-10,-2,0,0
CCOC(=O)C1CCCN(C2=NC(=O)/C(=C/c3ccc(N(C)C)cc3)S2)C1 (stereo not given),9,-91,65*,-110,-36
CC1(c2ccccc2)NC(=O)N(CC(=O)NNC(=O)c2ccccc2F)C1=O (stereo not given),·,-4,4,9,-1
CCOc1ccc(N(C)S(=O)(=O)c2ccc(-c3ccc(=O)[nH]n3)s2)cc1,15*,4,-1,-2,1
CCc1ccc(CN2CCCC(C(=O)Nc3ccccc3-c3ccc(OC)cc3)C2)o1 (stereo not given),-1,-8,-2,0,1
OC(CNCc1ccccc1)COCc1ccc(Cl)cc1 (stereo not given),3,-9,3,2,-2
CCOC(=O)C1CCN(C(=O)Cn2cnc3sc(C)c(S(=O)(=O)N4CCCCC4)c3c2=O)CC1,16*,11,-1,-2,-1
CC(C)Cn1c(CCCNC(=O)c2ccco2)nc2ccccc21,-1,0,-6,2,0
O=C(CCl)N1c2ccccc2Oc2ccc3ccccc3c21,·,-295,226*,-2,6
CCCCn1c(N)c(N(CCC(C)C)C(=O)c2ccc3ccccc3c2)c(=O)[nH]c1=O,32*,3,-7,-1,1
NS(=O)(=O)c1cc2c(cc1Cl)NC=NS2(=O)=O,13*,7,-2,4,1
O=c1c2ccccc2nc2n1CCCCN2,4,-2,6,3,0
Cc1ccccc1CN1CCN(CC(=O)NCc2ccccc2)CC1,21*,1,-7,-4,-1
Oc1ccc(CCNc2c3ccccc3nc3ccccc23)cc1O,14*,3,-1,-6,-8
CC(=O)N1CCc2c(sc(NC(=O)CCS(=O)(=O)c3ccccc3)c2C(N)=O)C1,33*,-3,-5,-1,1
CC(C)(CN1CCc2ccccc2C1)NS(=O)(=O)c1ccc(Cl)cc1,25*,-19,18,0,1
SMILES,LANA-H2A inh,RTF Ca sens inh,RTF Ca sens act,Keap1 Nrf2 FP,C-LANA FP
O=C1C=C(c2ccc3ncccc3c2)C[C@@H](c2ccc(F)cc2)C1,7,-1,0,-4,-1
CCN(CC)S(=O)(=O)c1ccc(NCc2ccccn2)nc1,0,-3,0,4,1
Oc1ccc(/C=N/N=C/c2ccc(O)c(O)c2)cc1O,7,-1,3,-7,77*
Cc1ccc(S(=O)(=O)N2CCOC2CNC(=O)C(=O)NCCc2c[nH]c3ccccc23)cc1 (stereo not given),42*,-6,-4,0,1
O=C(NCC(=O)N1CCN(c2ncccn2)CC1)c1ccccc1OC(F)F,5,-10,17,2,2
COCCN1C=C2C(=O)C(C)(OC(=O)CCc3ccccc3)C(=O)C=C2C=C1c1ccc(C#N)cc1 (stereo not given),101*,-1,-6,1,0
C[C@]12CC[C@@H]3c4ccc(O)cc4CC[C@H]3[C@@H]1CCC2=O,40*!,1,3,-1,1
CN(CC(=O)Nc1ccc(S(N)(=O)=O)cc1)c1ccccc1,-2,-14,5,-5,1
COc1ccc(CC(=O)Nc2nccs2)cc1OC,-8,3,3,-5,0
Cc1ccc(CCNc2ncnc(Cl)c2N)cc1,·,-5,0,0,2
Cc1ccc(S(=O)(=O)N2CCN(C(=O)C3CCN(C(=O)c4ccc(F)cc4)CC3)CC2)c(C)c1,22*,-3,7,-2,1
COC(=O)c1ccc(NC(=O)COC(=O)c2cccc3c(=O)c(C)c(-c4ccccc4)oc23)cc1,3,-14,-1,0,0
CCCCn1c2c(c(=O)n(C)c1=O)C(c1ccc(OC)cc1)N1CCCCCC1=N2 (stereo not given),1,-9,-2,-4,1
CCOc1ccc(NC(=O)CN(C)C(=O)c2cc(C)nc3ccccc23)cc1OCC,-5,-5,-4,1,0
Cc1ccc(OCC(=O)NCCCNC(=O)COc2ccc(C)cc2)cc1,·,-6,-5,1,0
CC(CC(=O)N1CCN(C(=O)c2ccccc2)CC1)c1ccccc1 (stereo not given),-1,-1,-6,-6,0
CS(=O)(=O)C1=NSC2=NC(=O)/C(=C\c3cccn3-c3ccc(Cl)cc3)C(=N)N21,48*,-6,1,-1,5
O=C(CN1CCCC1)Nc1ccc(S(=O)(=O)N2CCCCC2)cc1,35*,-5,-1,-1,1
CSCCC(NC(=O)c1ccco1)C(=O)N1CCCC(C(F)(F)F)C1 (stereo not given),0,2,3,-3,2
O=c1[nH]c2ccccc2c2nc3ccccn3c12,-1,0,2,-3,-1
C/C=C/c1ccc(OCCCCN2CC(C)CC(C)C2)c(OC)c1 (stereo not given),195*,4,5,-4,0
Cc1ccc(/C=C/c2ccc(N(C)C)cc2)[n+](C)c1,-33,-54,39*,-45,-22
Cc1nnc(SCc2ccc(F)cc2)n1NC/C=C/c1ccccc1,-3,-1,12,4,-1
Cc1nc(C(=O)N2CCc3c([nH]c4ccccc34)C2c2cc(F)ccc2F)cs1 (stereo not given),16*,0,-1,-3,0
